# System: Plasmodium falciparum NF54
# Test: growth inhibition relative to untreated control; higher = more inhibition
# Details: 1 µM; minimal medium (MM); 72 h
# Summary of the method: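 P. falciparum NF54 ring stages (1% hematocrit, 1% parasitemia, 100 μL/well in 96-well half-area dark plates) were exposed for 72 h at 37 °C to single 5 μM or 1 μM doses of Pathogen Box compounds. The medium was minimal RPMI or minimal RPMI plus chorismate end-products (2.2 μM folate, 7.3 μM pABA, 7.3 μM pHBA, 111 μM tyrosine, 90 μM phenylalanine, tryptophan). Growth inhibition was read by SYBR Green, normalised to untreated controls, with uninfected erythrocytes as background.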
row,SMILES,growth inhibition
1,Cc1cc2nc(NC(=O)C(C)(C)C)nc(Cl)c2n1Cc1ccc(Cl)cc1,28.8%
2,CCc1cc(=O)n(C)c(SC(C)C(=O)Nc2ccc(F)cc2)n1 (stereo unspecified),2.62%
3,COc1cccc(-c2cc3c(Nc4cccnc4)nccc3[nH]2)c1,18.4%
4,CO[C@H]1/C=C\O[C@@]2(C)Oc3c(C)c(O)c4c(O)c(/c(=C/NN5CCN(C)CC5)c(O)c4c3C2=O)=N\C(=O)/C(C)=C\C=C/[C@H](C)[C@H](O)[C@@H](C)[C@@H](O)[C@@H](C)[C@H](OC(C)=O)[C@@H]1C,38.2%
5,CN1CCCN(C(c2ccccc2)c2ccc(Cl)cc2)CC1 (stereo unspecified),< 0%
6,CNCCC(Oc1ccc(C(F)(F)F)cc1)c1ccccc1 (stereo unspecified),< 0%
7,O=C(C1CCCCC1)N1CC(=O)N2CCc3ccccc3C2C1 (stereo unspecified),15.5%
8,C[C@H](C(N)=O)N1CCCC[C@@H]1c1ccc(OCc2cccc(F)c2)cc1,< 0%
9,NCC(c1cccs1)S(=O)(=O)c1ccccc1 (stereo unspecified),< 0%
10,Cc1nn(C(=O)Nc2cccc(C(F)(F)F)c2)c(C)c1Sc1ncccn1,< 0%
11,Cc1ccccc1C(=O)N1N=C(Nc2ccccc2)SC1(C)C,9.58%
12,Cc1cc(NC(=O)c2ccc(Oc3ccc(Cl)cc3O)o2)no1,27.1%
13,c1ccc2c(c1)CN(CC1CC1)CC1(CCN(Cc3c[nH]c4cnccc34)CC1)O2,97.8%
14,O=C(Nc1nnc(-c2ccc(Cl)s2)o1)c1ccc(Cl)s1,22.8%
15,COc1ccc(Cn2cnc3c(-c4ccco4)nc(Cl)nc32)cc1,13.5%
16,CCOC(=O)c1c(NC(=O)c2c(F)c(F)c(F)c(F)c2F)sc(C(N)=O)c1C,< 0%
